{"source": "PubChem BioAssay (NCI)", "note": "The panel holds about 83,000 compounds, 20% with a hit somewhere; the sample as a whole holds those more often.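 Negative percent growth values reflect cell death: -40 means 40% of the cells present at the start died, and -100 means all died.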 Unmarked numbers belong to inactive results. Active and inactive are the calls of the source. Rule for the calls: active = growth percent below 10; inactive = the rest."}
{"test_system": "HL-60(TB) leukemia", "assay": "NCI-60 one-dose screen, 48 h (100 = growth as untreated, 0 = no growth, -100 = all killed)", "conditions": "10 µM unless noted"}
{"smiles": "COc1cc(/C=C/C(=O)CC(=O)/C=C/c2ccc(O)c(OC)c2)ccc1O", "growth": "0.358% (active)"}
{"smiles": "CC1(C)CCC(=NNC(N)=S)CC1", "growth": "109%"}
{"smiles": "NC(=N\\N=C\\c1ccccc1O)/C(N)=N/N=C/c1ccccc1O", "growth": "69.5%"}
{"smiles": "CCc1ccccc1-n1[nH]c(C)c(C=N)c1=O", "growth": "98.3%"}
{"smiles": "Clc1cc(Cl)cc(N2N=C(c3cccc(Nc4ccncc4)c3)CC2c2ccccc2)c1", "note": "(stereo not given)", "growth": "4.62% (active)"}
{"smiles": "COc1ccc(/C=C/C(=O)c2cc3c(N)c(C(=O)Nc4ccccc4Cl)sc3nc2C)cc1", "growth": "4.2% (active)"}
{"smiles": "CCOC(=O)c1cnc2sc(-c3ccc(OC)cc3)nc2c1Cl", "growth": "93.8%"}
{"smiles": "C[C@H]1C(=O)C23CCC1C[C@@]21O[C@@H]2C(C)(C)C=CC(=O)C23COC1=O", "growth": "97.8%"}
{"smiles": "COc1ccc2c(c1)OC1=C(C(=O)OC1)C2c1cc(OC)c2c(c1)OCO2", "note": "(stereo not given)", "growth": "-13% (active)"}
{"smiles": "CCN(CC)CCOc1ccc2c(-c3ccccc3)c(-c3ccc(OC)cc3)c(=O)oc2c1", "growth": "48.8%"}
{"smiles": "Cn1nc(N)c2cc([C@@H]3Nc4ccc5[nH]ncc5c4[C@H]4C5CCC(C5)[C@@H]34)ccc21", "note": "(stereo not given in full)", "growth": "-16.6% (active)"}
{"smiles": "CCCCCCCCCCCCCCCCCC[n+]1ccc2c(C)c3c(c(C)c2c1)c1cc(O)ccc1n3CC", "growth": "30.2%"}
{"smiles": "COCCn1cc(-c2csc(-c3c[nH]c4ccc(Br)cc34)n2)c2cccnc21", "growth": "20.5%"}
{"smiles": "Cc1ccc(/C(CS(=O)(=O)c2ccc(C)cc2)=N\\O)cc1", "growth": "99%"}
{"smiles": "COC(=O)c1cccc(Br)c1", "growth": "81.6%"}
{"smiles": "COc1cc2c(=O)[nH]c3cc([N+](=O)[O-])ccc3c2cc1[N+](=O)[O-]", "growth": "71.1%"}
{"smiles": "CN(C)c1ccc2cc(-c3nc4ccccc4s3)c(N)nc2c1", "growth": "0.561% (active)"}
{"smiles": "NS(=O)(=O)c1cccc(NC(=O)C(=O)C2C(=O)Nc3ccccc32)c1", "note": "(stereo not given)", "growth": "159%"}
{"smiles": "Cc1cc(N2CCCC2)nc(NCc2cc(Nc3ccnc4cc(Cl)ccc34)ccc2F)n1", "growth": "-61.1% (active)"}
{"smiles": "Cc1oc(-c2ccc(Cl)cc2Cl)cc1C(=O)Nc1nccs1", "growth": "97.4%"}
{"smiles": "CC/C=C\\C/C=C\\C[C@H](O)C/C=C1/C(=O)C=C[C@H]1C/C=C\\CCC(=O)OC", "growth": "1.46% [8.25 µM] (active)"}
{"smiles": "O=c1c2cccc(F)c2sc2c(N3CCNCC3)nc3ccccc3c12", "growth": "30.9%"}
{"smiles": "COC1CCC(N2C(=O)CNc3ncc(-c4ccc(C(C)(C)O)nc4)nc32)CC1", "note": "(stereo not given)", "growth": "11.2%"}
{"smiles": "O=C(CCCC(=O)Nc1ccc(Cn2nnc3cc(Cl)c(Cl)cc32)cc1)Nc1ccc(CN2N=NC3C=C(Cl)C(Cl)=CC32)cc1", "note": "(stereo not given)", "growth": "89.7%"}
{"smiles": "O=C1C(=O)c2c(nc3ncccn23)-c2ccccc21", "growth": "-51% (active)"}
{"smiles": "O=C(Nc1cccc([N+](=O)[O-])c1)c1ccc2ccccc2c1O", "growth": "39.4%"}
{"smiles": "NC(=O)NN=C(C1CC1)C1CC1", "growth": "62.2%"}
{"smiles": "CCn1cc(C2NC(=O)c3ccccc3N2)c2cccc(C)c21", "note": "(stereo not given)", "growth": "-56.2% (active)"}
{"smiles": "O=C(NCCCN1CCCCC1)c1ccc(-c2nc3ccc4[nH]ncc4c3c3c2CCCC3)cc1", "growth": "93.4%"}
{"smiles": "Cn1cc(-c2csc(-c3cn(CCCN4CCCCC4)c4ccccc34)n2)c2cccnc21", "growth": "-65.2% (active)"}
{"smiles": "Cc1cccc(C[C@H](NC(=O)Nc2ccc(Cl)cc2F)C(=O)N[C@@H]2C(=O)N3C[C@H](O)C[C@H]3C(=O)N3CCN(C)C[C@H]3C(=O)N[C@@H](C)C(=O)N3C[C@H](C)C[C@H]3C(=O)O[C@H]2C)c1", "growth": "32.8%"}
{"smiles": "COc1ccc(C(=O)c2cc3c(N)c(C(=O)Nc4ccccc4)sc3nc2C)cc1", "growth": "-46% (active)"}
{"smiles": "O=C(Nc1ccccc1)C(CCCCN1C(=O)c2ccccc2C1=O)N1C(=O)c2ccccc2C1=O", "note": "(stereo not given)", "growth": "104%"}
{"smiles": "COc1c(B(O)O)cccc1-c1nc2ccc3[nH]ncc3c2c2c1C1CCC2C1", "note": "(stereo not given)", "growth": "20%"}
{"smiles": "CCCCOc1nc2ccc(OC)cc2cc1-c1cc(-c2ccc(Cl)cc2)nc(-c2ccc(Cl)cc2)c1", "growth": "103%"}
{"smiles": "CCn1cc(C(=O)O)c(=O)c2cc(F)c(N3CCN(S(=O)(=O)c4c(C)cc(C)cc4C)CC3)cc21", "growth": "73%"}
{"smiles": "COc1c(Br)cc(C(c2cc(Br)c(OC)c(Br)c2)c2ccccc2C(=O)O)cc1Br", "growth": "91%"}
{"smiles": "CCCCCCCCCCCCCCCCn1cc[n+](C)c1", "growth": "45.7%"}
{"smiles": "O=[N+]([O-])c1ccc(/C=C/C2(CCl)OCCO2)cc1", "growth": "76.2%"}
{"smiles": "Cn1c(COC(=O)NCCN2CCOCC2)nc2c(N3CCOCC3)nc(-c3ccccc3)nc21", "growth": "-52.8% (active)"}
